Compounds with a hit are over-represented: about 8% of the library has one in this group of screens.
FMDV antiviral – High Throughput Screening for Foot and Mouth Disease Virus Antivirals | FMDV antiviral cell-based qHTS | Potency, µM (titrated, usually from 57.9 µM), inactives show at the highest dose activity change, negative = inhibition, hits mostly inhibitors | actives 1.2% (n = 410,000) | AID 1159524, 2015; calls by dose curve; tested in HEK293T cells; further: read-out not given here; potency means the concentration at half of the fitted maximal effect; on the % scale 0 is the no-effect control and ±100 the full control effect; nearly all actives have a fitted effect of over 45% in size
LASV entry inh – qHTS for Inhibitors of binding or entry into cells for Lassa Virus. AID 540256, 2011. actives 1.2% (n = 300,000). Potency, µM (titrated, usually from 37.9 µM), for the others: at the top dose activity change, negative = inhibition, most hits filed as inhibitors. Lassa virus pseudotype entry inhibition, cell reporter; calls by dose curve; tested in HEK293 cells; further: potency means the concentration at half of the fitted maximal effect; on the % scale 0 is the no-effect control and ±100 the full control effect; nearly all actives have a fitted effect of over 50% in size
HCMV inh – qHTS Assay for inhibitors of the human cytomegalovirus (HCMV); activity change, negative = inhibition, % at 57.5 µM; actives 4.5% (n = 410,000); HFF cells, HCMV-luciferase reporter, 72 h; active compounds read low; AID 1259415, 2018; in the data active means activity change below about -60%; inconclusive means no clear call, values can overlap the other calls; inactive means above about -39%; further: on the % scale 0 is the no-effect control and ±100 the full control effect
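Inhibition of viral replication was scored as loss of reporter luminescence in HFFs infected with HCMV-luciferase (MOI 1 PFU/cell) for 72 h; compounds tested at 2 doses, normalized to buffer and Salinomycin controls.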
HCV inhibitor – qHTS Assay for Inhibitors of Hepatitis C Virus (HCV). Huh7.5.1 HCVcc-Cre infection, luciferase reporter, 44 h. Potency, µM (titrated, usually from 41.8 µM), for inactives: at the highest dose activity change, negative = inhibition, hits mostly inhibitors. actives 3.4% (n = 340,000). AID 651820, 2012; active means well fitted inhibition curve with a large enough effect; inconclusive means small, poorly fitted or top-dose-only effect, or another doubt; inactive means no such curve, though single readings can be large or run the other way; further: potency means the concentration at half of the fitted maximal effect; on the % scale 0 is the no-effect control and ±100 the full control effect
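After 44 h co-culture of compound, cells and HCVcc-Cre (~0.5 moi), substrate is added for 15 min at room temperature and luciferase measured over 15 sec. Cells were seeded at 1,000/well and pre-cultured 4 h.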
MARV entry inh – qHTS for inhibitors of binding or entry into cells for Marburg Virus; Potency, µM (doses to about 37.8 µM), for the others: at the highest dose activity change, negative = inhibition, actives largely listed as inhibitors; actives 1.8% (n = 300,000); Marburg virus pseudotyped entry inhibition, cell reporter; AID 540276, 2011; calls by dose curve; tested in HEK293 cells; further: potency means the concentration at half of the fitted maximal effect; on the % scale 0 is the no-effect control and ±100 the full control effect
SARS PLP yeast – qHTS of Yeast-based Assay for SARS-CoV PLP. actives 0.19% (n = 330,000). AID 485353, 2010. Potency, µM (titrated, usually from 32.9 µM), for the others: top-dose activity, positive = growth rescue, hits mostly activators. S. cerevisiae expressing SARS-CoV PLpro, growth rescue; calls by dose curve; further: potency means the concentration at half of the fitted maximal effect; 0% is about no effect; nearly all actives have a fitted effect of over 55% in size
The depositor's hits bear a star; ? = inconclusive; · = no result shown; + = active, no number; [ ] = remark or other dose.

SMILES	FMDV antiviral	LASV entry inh	HCMV inh	HCV inhibitor	MARV entry inh	SARS PLP yeast
O=C(/C=C/c1ccc(Cl)cc1)Nc1ccc(N2CCCCC2)cc1	-19.3%	-11.6%	4.9	23.1%	?	3.4%
CCc1ccc(S(=O)(=O)/N=C2\C=C(Nc3ccc(O)cc3)C(=O)c3ccccc32)cc1	35.5µM*	4.47µM*	·	?	?	-15.4%
COc1ccc(S(=O)(=O)Nc2ccc3c(c2)sc(=O)n3C)cc1Cl	26.1%	-22.7%[46.1 µM]	32.9	·	·	·
CC(C)Cn1c(=O)c2ccccc2n2c(CCC(=O)Nc3cccc(Cl)c3)nnc12	-9.5%	·	-37.1	·	-3.7%[46.1 µM]	·
N#CC(=C(O)COC(=O)CCCNC(=O)c1ccc(Cl)cc1)c1nc2ccccc2[nH]1	-7.5%	18.2%[46.1 µM]	44.5	1.3%	?	·
O=C(CSc1nnc(COc2ccc(Cl)cc2)o1)N1c2ccccc2CCc2ccccc21	0.0%	?	-15.6	10µM*	?	-4.7%
Cc1ccc(CNC(=O)c2ccc3nc4[nH]c5ccccc5c4nc3c2)cc1	·	-6.1%	-101.9*	4.0%	-14.9%	-1.8%
Cc1cc(NCCN2CCOCC2)c2ccc3ccccc3c2n1	3.7%	·	-69.4*	-17.8%	·	-0.3%
Cc1ccc(-n2ncc3c(N4CCN(Cc5ccccc5)CC4)ncnc32)cc1Cl	12.6µM*	4.9%[46.1 µM]	-31.7	·	·	·
O=C(N/N=C/c1cccs1)[C@H]1C[C@@H]1c1ccccc1	-1.2%	-13.6%	?	-0.8%	18.8%	13.1%
O=C(CN1C(=O)S/C(=C\c2ccccc2F)C1=O)NC1CCS(=O)(=O)C1 (centres undefined)	-13.4%	18.3%[46.1 µM]	-61.9*	18.8%	3.3%[46.1 µM]	3.0%
CC1(c2cc([N+](=O)[O-])cc([N+](=O)[O-])c2)CC(C)(C)N(C(=O)c2ccccc2)c2ccccc21 (centres undefined)	-23.7%	-4.2%	2.0	?	?	-29.1%
CCCCNC(=O)CSc1nc2ccccc2c(=O)n1Cc1ccc2c(c1)OCO2	9.5%	?	-11.3	?	-24.2%	5.0%
O=C(COc1ccc(Cl)cc1Cl)N/N=C/c1ccc[nH]1	18.6%	·	-39.8	6.31µM*	·	-2.5%
CCOC(=O)c1cc(-c2ccccc2)n(-c2cccc(C(=O)N(C)c3ccc(C)cc3)c2)c1C	-24.6%	?	?	·	·	·
COc1ccc(C(=O)c2c(-c3ccc(OC)cc3)oc3ccccc23)cc1	0.0%	·	14.3	-56.0%	·	-11.3%
CCCCNS(=O)(=O)c1ccc(S(=O)(=O)NCc2ccncc2)cc1	·	-20.0%	-72.0*	10µM*	-21.2%	6.8%
Cc1ccc2oc(C(=O)Nc3nc(-c4ccc(F)cc4)ns3)c(C)c2c1	-3.5%	2.3%[46.1 µM]	45.8	·	-0.4%[46.1 µM]	·
COc1ccc(C(=O)Nc2ccc3oc(Cc4ccc(Cl)cc4)nc3c2)cc1OC	?	·	-23.2	11.2µM*	0.0%	-4.9%
CC(C(=O)Nc1ccccc1)N(C)CCOc1ccccc1 (centres undefined)	4.3%	4.9%	-0.9	?	1.0%[46.1 µM]	-3.0%
C(#Cc1ccccc1)C[N+]1(CC#Cc2ccccc2)CCCCC1	?	?	-62.3*	?	-12.1%[46.1 µM]	-1.2%
COc1ccc2c(c1OC)C(=O)OC2Nc1nc(-c2ccc([N+](=O)[O-])cc2)cs1 (centres undefined)	13.3%	15.9%[46.1 µM]	19.0	-9.3%	17.2%[46.1 µM]	-2.2%
COc1cccc2sc(N(CCN(C)C)C(=O)/C=C/c3cccs3)nc12	0.0%	·	0.0	?	·	-4.8%
COc1ccccc1N1CCN(c2ncnc3c2cnn3-c2cc(Cl)ccc2C)CC1	11.2µM*	-8.1%[46.1 µM]	?	·	·	·
CN(C)Cc1csc(NC(=O)Nc2cccc(C(F)(F)F)c2)n1	-21.7%	·	-25.8	·	·	·
CC(C)c1ccc(C2C3=C(CC(C)(C)CC3=O)NC3=C2C(=O)c2ccccc23)cc1 (centres undefined)	-1.0%	?	-71.8*	11.2µM*	?	-4.1%
O=C(N/N=C/c1cn(-c2ccccc2)nc1-c1cc2ccccc2o1)c1ccccc1Br	0.0%	?	-2.8	?	10µM*	27.2%
